Test results from paper PMC12136788.
Over roughly 5,800 sequences, “enrichment r” has its median near 0.68; the highest 2% begin near 11. Not all results are given here.

T1: UNK ZnF1-6 (called full-length) (human, UniProt Q9C0B0 30-357)
T1 sequence: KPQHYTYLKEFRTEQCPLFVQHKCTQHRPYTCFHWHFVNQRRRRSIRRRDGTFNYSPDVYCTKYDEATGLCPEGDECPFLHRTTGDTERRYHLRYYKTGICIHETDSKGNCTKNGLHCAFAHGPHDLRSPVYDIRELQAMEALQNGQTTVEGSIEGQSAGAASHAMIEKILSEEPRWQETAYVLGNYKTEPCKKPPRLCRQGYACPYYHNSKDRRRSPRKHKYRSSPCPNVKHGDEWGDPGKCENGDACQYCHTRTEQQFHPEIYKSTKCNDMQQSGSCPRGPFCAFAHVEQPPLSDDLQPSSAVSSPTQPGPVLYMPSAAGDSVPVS

B1: chr19:34227675:34227687:+|3pUTR|ENSG00000257103|msi1_unk|FALSE|overlapping (ssRNA)
RNA: GGGAGUUCUACAGUCCGACGAUCUUAAAACAUGAGCAUUAAAUAUAUUUGGAAUAGCAGAAGGUUAAGUAAUUUCUUAUGUAUAGUUAAACUAAAGCAGUACUUCAGUGGGACUUAACAAGUAUUUUUUCAUCACUGAAAGGUCAACAGAGGAUUGAGCAUCA
B2: chr19:51415897:51416167:-|CDS|ENSG00000142512|control|control|control (ssRNA)
RNA: GGGAGUUCUACAGUCCGACGAUCGCCACACUGAGCUGGGUCCUGCAGAACAGAGUCCUCUCCUCGUCCCAUCCCUGGGGCCCUAGACCCCUGGGGCUGGAGCUGCCCGGGGUGAAGGCUGGGGAUUCAGGGCGCUACACCUGCCAACAGAGGAUUGAGCAUCA
B3: chr1:180199467:180199568:+|3pUTR|ENSG00000116260|msi1|FALSE|unique (ssRNA)
RNA: GGGAGUUCUACAGUCCGACGAUCCACAGGAACAAUUUCCUCAAGGAGACAGUGGCAUGGAGCUUUGAAAGACGAGUAGGUGUUAGCAAGGAAAUAAGGAGGAACGGGGGUUACGGGCAGAGGAGAAAGCACAUGCCAAGUCAGCAACAGAGGAUUGAGCAUCA
B4: chr15:55376998:55377117:-|CDS|ENSG00000260916|unk|total|mutant (ssRNA)
RNA: GGGAGUUCUACAGUCCGACGAUCUAUCUAUAUUGGAACUGCCAGUGAUGAUUCUGAUAUUGUUACCCUUGAGCCACCUAAGUCCGAAGAAAUUGGAAAUCAAGAAGUUGUCAUUGUUGAAGAAGCACAGAGUUCAGAAGACUUCAACAGAGGAUUGAGCAUCA
B5: chr15:63774837:63774950:-|CDS|ENSG00000103657|unk|FALSE|unique (ssRNA)
RNA: GGGAGUUCUACAGUCCGACGAUCGUAACAACAUUUCUUAAAGGAGUCACUAUUCCUAAUUCUGGGGCAGACACUUUAGGUCGUAGAUUAGCUUCUGAGUUGCUGCUUGGUUUGGCAGCUCAACGAGGCUCAUUGCGAUAUCUUCAACAGAGGAUUGAGCAUCA
B6: chr12:68660398:68660499:+|3pUTR|ENSG00000127314|msi1|total|mutant (ssRNA)
RNA: GGGAGUUCUACAGUCCGACGAUCUUGAGGUGGCCAAAUGUAAACUAAAAGCCUUAAUUAAAGUGGUGCAAUUUUGUAUAACUCCGCAUCAGCCGUUCAAUAAAUUUGGAUUGCCAUGCAAGGGCUUGCAUUAUAAUUACUUGCCAACAGAGGAUUGAGCAUCA
B7: chr5:103029089:103029184:+|3pUTR|ENSG00000145730|msi1_unk|FALSE|overlapping (ssRNA)
RNA: GGGAGUUCUACAGUCCGACGAUCAACCAAGCUUUGAUUUAGAUUGAGUAAGAUUUACCCAGAAUGUCAGAUUCCUUUCCCUUUAGCACGUUUAAAGUUCUGUGUAUUUAAUUGUAAACUGUACUAGUCUGUGUGGGACUGUACCAACAGAGGAUUGAGCAUCA
B8: chr2:32415436:32415554:+|CDS|ENSG00000115760|unk|FALSE|unique (ssRNA)
RNA: GGGAGUUCUACAGUCCGACGAUCUGGGACUUUGGUUCAGUGCUUGAGGCUGCCAAAGUUUGCAGAGGAGGAGAAUCUUUGUAUAGACUCAAUAACUCCUUGUGCUGACGGAAUUCAUUUGUUGGUAGGACUGCGGACAUGCCCCAACAGAGGAUUGAGCAUCA
B9: chr1:43978039:43978149:+|3pUTR|ENSG00000117410|unk|total|mutant (ssRNA)
RNA: GGGAGUUCUACAGUCCGACGAUCGGCCGUGCCUCACUUUUAUUUAUUGCUGGUUUUCCUGGGACAGCUGGAGCUGUGUCCCUCCGCCUUUCAGAGGCUUGGUGUUCAGGGCCCUCCCUGCACUCCCCUCUUGCUGCGUGUUGACAACAGAGGAUUGAGCAUCA
B10: ENSG00000107863:be:win_5401|CDS|ENSG00000107863|bound_else_gene|NA|bound_elsewhere_windowed (ssRNA)
RNA: GGGAGUUCUACAGUCCGACGAUCAGACAUACACUAGGAGGGCACAGAGAUGCUACCGAAAUCAGCGUUUUGAAUUUUUGGAAAGUGCAUGAGCAGAGCGGGGAGAGAGAAUCUGAACUUUCAGCUGUAAACCGGUUAAAACCACAACAGAGGAUUGAGCAUCA
B11: ENSG00000156976:stop:overlap|stop_codon|ENSG00000156976|stop_codon|NA|stop_codon (ssRNA)
RNA: GGGAGUUCUACAGUCCGACGAUCCUUUGGUUAUAAAUUAUGAUCUACCUACCAAUCGUGAAAACUAUAUUCACAGGAGUCGAUAGCAGCAGUUGGUGACGAGAUGGCACUCAGAAACGGCGUUGACGUAAUUUAGGACGUGGACAACAGAGGAUUGAGCAUCA
B12: chr2:159967538:159967678:-|CDS|ENSG00000153246|control|control|control (ssRNA)
RNA: GGGAGUUCUACAGUCCGACGAUCUAGUGAAGAGUGUUCAGUUUCUAUGCCUAGUAUCUGUAAGCGAAAAAAGGUUUGGCUCAUAGAGAAAAAGAAAGAUACACCAAAACAACAUGGAACGUGUCCCAAAGGAUGGCUAUAUUUCAACAGAGGAUUGAGCAUCA
B13: ENSG00000187498:stop:overlap|stop_codon|ENSG00000187498|stop_codon|NA|stop_codon (ssRNA)
RNA: GGGAGUUCUACAGUCCGACGAUCAGGUGAACCGGGACCUCCUGGAUUGCCAGGCUCCGUGGGGUCUCCAGGAGUUCCAGGAAUAGGCCCCCCUGGAGCUAGGGGUCCCCCUGGAGGACAGGGACCACCGGGGUUGUCAGGCCCCAACAGAGGAUUGAGCAUCA
B14: chr10:71816642:71816777:-|3pUTR|ENSG00000197746|msi1_unk|total|mutant (ssRNA)
RNA: GGGAGUUCUACAGUCCGACGAUCUUGUUUGGGGUUCUGUGGGUUUGGGUGGGAAGAGGGCCAUCUGCCUGAAUGUAACCUGCCCGCUCUCCGAAGGCCCUGCGGGCCUGGCUUGUGUGAGCGUGUGGACAGUGGUGGCCGCGCCAACAGAGGAUUGAGCAUCA
B15: chr20:35276351:35277713:-|three_prime_utr|ENSG00000126005|control|control|control (ssRNA)
RNA: GGGAGUUCUACAGUCCGACGAUCCUCCUCUCCCCACGUCCCUGCGUCUCUUACACCCCCUCCCACCCGAGGCUCCCCAGAGAUAGCAGAGAAUUCGAAGAGGUCGCCGGGGACUGGAAAGAAGUCCCGGCAGGGCCGCCUUCGCAACAGAGGAUUGAGCAUCA
B16: chr2:42328916:42329027:+|CDS|ENSG00000143924|unk|FALSE|unique (ssRNA)
RNA: GGGAGUUCUACAGUCCGACGAUCAGAAGGAUCUGAUGGGACAGAUAUCAAUGCACUGGUGCGAUCCCACAAUAGAAAGGUGAUAGCUGUUGCCGAUGACUUUUGUAAAGUCCAUCUGUUUCAGUAUCCCUGCUCCAAAGCAAACAACAGAGGAUUGAGCAUCA
B17: chr1:28742582:28742694:+|CDS|ENSG00000198492|unk|FALSE|bound_elsewhere (ssRNA)
RNA: GGGAGUUCUACAGUCCGACGAUCAGCAACGGAGAGCCCCACUUCCUACCAGAUGCAAUGUUUGGGCAACCAGGAGCCCUAGGUAGCACUCCAUUUCUUGGUCAGCAUGGUUUUAAUUUCUUUCCCAGUGGGAUUGACUUCUCACAACAGAGGAUUGAGCAUCA
B18: chr1:235182574:235182675:-|CDS|ENSG00000054267|unk|FALSE|unique (ssRNA)
RNA: GGGAGUUCUACAGUCCGACGAUCUUUGACCAACAACAGAAAUGAUCUUAUUUCAAAGGAGGAACAGAACAGUUCAUCUUUGCUAGAAGAAAACAAAGUUCAUGCAGAUUUGGUAAUAUCCAAACCAGUGUCAAAAUCUCCAGACAACAGAGGAUUGAGCAUCA
B19: chr14:81473690:81473791:-|3pUTR|ENSG00000071537|msi1|total|mutant (ssRNA)
RNA: GGGAGUUCUACAGUCCGACGAUCCAGUGUUUUGGAAGUAUGCAUGCAGGCCUAUAAAUGAAAAACACAAUUCUUUAUGUGUACCGCAUGUGUAUUAAUGUCUAACUACAUACGCAAAAACUUCCUUUACAGAGGUUCGGACUACAACAGAGGAUUGAGCAUCA
B20: chr3:124966548:124966651:-|3pUTR|ENSG00000173706|unk|FALSE|bound_elsewhere (ssRNA)
RNA: GGGAGUUCUACAGUCCGACGAUCAGGAAGAAUGCAAAGUUCAGUAUUUCAAUACUUUGUAUUUUACUUGAAAUUACCCUUAGUAGCAUCUUUUUUUUCCUGUCUGAAAGCUUUUGUGUGGAUGAGAAGGGACAUUUCAUUUCCCAACAGAGGAUUGAGCAUCA
B21: chr1:225419324:225419425:-|CDS|ENSG00000143815|msi1|FALSE|unique (ssRNA)
RNA: GGGAGUUCUACAGUCCGACGAUCUUACAUAGCAACACAGUAUAGCCUUCGUCCAAGAAGAGAAGAAGUCAAAUUAAAAGAAAUAGAUUCUAAGGAAGAAAAAUACGUUGCAAAAGAACUGGCAGUGAGAACCUUUGAAGUGACCAACAGAGGAUUGAGCAUCA
B22: chr16:18841627:18841728:-|CDS|ENSG00000157106|msi1|FALSE|bound_elsewhere (ssRNA)
RNA: GGGAGUUCUACAGUCCGACGAUCUACAAUUAAUCGCCAAGAAACACCCCGGUUCCAUGCUCGACACUAUUCUGUAACACCACUAGGAACAAGAUCAGGACUAAUCCAGUGGGUAGAUGGAGCCACACCCUUAUUUGGUCUUUACAACAGAGGAUUGAGCAUCA

target: T1, UNK ZnF1-6 (called full-length); experiment: nsRBNS (natural sequence RNA bind-n-seq); RBNS binding buffer (assumed for nsRBNS): 25 mM Tris pH 7.5, 150 mM KCl, 3 mM MgCl2, 0.01% Triton X-100, 500 ug/ml BSA, 20 U/ml SUPERase-In, 4 C; UNK is unkempt and MSI1 is Musashi-1; names of the RNAs are library labels; protein concentration not given here; high values mean tight binding

Row | Binder | binding signal
1 | B1 | 1.37 enrichment R
2 | B2 | 0.641 enrichment R
3 | B3 | 1.51 enrichment R
4 | B4 | 0.258 enrichment R
5 | B5 | 0.542 enrichment R
6 | B6 | 0.352 enrichment R
7 | B7 | 1.16 enrichment R
8 | B8 | 0.624 enrichment R
9 | B9 | 0.779 enrichment R
10 | B10 | 0.693 enrichment R
11 | B11 | 0.52 enrichment R
12 | B12 | 0.378 enrichment R
13 | B13 | 0.745 enrichment R
14 | B14 | 0.901 enrichment R
15 | B15 | 0.869 enrichment R
16 | B16 | 0.424 enrichment R
17 | B17 | 0.665 enrichment R
18 | B18 | 0.258 enrichment R
19 | B19 | 0.563 enrichment R
20 | B20 | 1.1 enrichment R
21 | B21 | 0.538 enrichment R
22 | B22 | 0.869 enrichment R
